Here are results for eight compounds from PubChem BioAssay (NCI).

Structures are written as SMILES. The panel holds about 83,000 compounds, 20% with a hit somewhere; the sample as a whole holds those more often.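 For each line, cells grew in 96-well plates with the test compound present at a single concentration for 48 hours.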 Unmarked numbers belong to inactive results. Calls of active or inactive are those of the source. Rule for the calls: active = growth percent below 10; inactive = the rest.

Test systems include NCI-H23 lung; NCI-H226 lung; NCI-H322M lung; HOP-62 NSCLC; NCI-H460 lung; NCI-H522 lung; A549/ATCC NSCLC; 786-0 renal; COLO 205 colon; DU-145 prostate; K-562 leukemia; MALME-3M melanoma; MDA-MB-231 breast; RXF 393 renal; SF-268 CNS; SF-295 CNS; SF-539 CNS; UACC-257 melanoma; M14 melanoma; HCT-15 colon.
What all share (assay): NCI-60 one-dose screen, 48 h (100 = growth as untreated, 0 = no growth, -100 = all killed)
Common to all, as to conditions: 10 µM

For the compound `Cc1cccc2c(NCCN(C)C)c3cccc(C(=O)NCCN(C)C)c3nc12`, the growth is 6.76% (active) with NCI-H23 lung; 22.4% in the assay on NCI-H226 lung; -5.21% (active) in the assay on NCI-H322M lung; 4.88% (active) with HOP-62 NSCLC; -13.2% (active) in the assay on NCI-H460 lung; -43.7% (active) in the assay with NCI-H522 lung. Further, the growth with A549/ATCC NSCLC was 16.2%; in the assay on 786-0 renal it was 14.5%; in the assay with COLO 205 colon, 0.559% (active); in the assay with DU-145 prostate, -20.1% (active); in the assay with K-562 leukemia, -24.5% (active); with MALME-3M melanoma, 7.06% (active). Moreover, the growth with MDA-MB-231 breast is 5.41% (active); in the assay with RXF 393 renal, 8.33% (active); in the assay with SF-268 CNS, 11.3%; in the assay on SF-295 CNS, 7.5% (active); in the assay with SF-539 CNS, 11.6%; with UACC-257 melanoma, -20.6% (active). In addition, the values for the growth in the assay with M14 melanoma and in the assay on HCT-15 colon were 11.7% and -46.5% (active), respectively.

As to `CC(C)(Cl)CCC1=C(Cl)C(=O)c2ccccc2C1=O`, the growth was 32.9% with NCI-H23 lung; 62.8% in the assay on NCI-H226 lung; 100% in the assay on NCI-H322M lung; 59% with HOP-62 NSCLC; 65.6% in the assay on NCI-H460 lung; -29.7% (active) with NCI-H522 lung. Besides, the growth with A549/ATCC NSCLC was 82%; in the assay on 786-0 renal, 101%; in the assay with COLO 205 colon it was 84%; in the assay with DU-145 prostate it was 104%; in the assay with K-562 leukemia it was -20% (active); in the assay with MALME-3M melanoma it was 128%. Besides, the growth was 34.1% with MDA-MB-231 breast; 28.8% in the assay on RXF 393 renal; 65.7% in the assay on SF-268 CNS; 105% in the assay with SF-295 CNS; 37.4% with SF-539 CNS; 39.2% in the assay on UACC-257 melanoma. The figures for the growth in the assay on M14 melanoma and in the assay with HCT-15 colon were 63.9% and 22.7%, respectively.

For `C=C(Cl)[C@@](Cl)(CBr)CC[C@@H](Br)C(C)(C)Cl`, the growth was 83.2% with NCI-H23 lung; 105% in the assay with NCI-H226 lung; -98.1% (active) in the assay with NCI-H322M lung; -93.2% (active) with HOP-62 NSCLC; -47.7% (active) in the assay on NCI-H460 lung; 85.1% in the assay on NCI-H522 lung. Further, the growth in the assay with A549/ATCC NSCLC is -6.36% (active); in the assay with 786-0 renal, -65.5% (active); with COLO 205 colon, -70.3% (active); in the assay on DU-145 prostate, -94.3% (active); in the assay on K-562 leukemia it was 8.41% (active); in the assay on MALME-3M melanoma, 102%. Moreover, the growth was -78.2% (active) in the assay with MDA-MB-231 breast; -5.37% (active) with RXF 393 renal; 1.89% (active) in the assay on SF-268 CNS; -48.4% (active) in the assay on SF-295 CNS; -81.9% (active) with SF-539 CNS; -66.7% (active) with UACC-257 melanoma. Further, the growth with M14 melanoma was 89.1%; in the assay with HCT-15 colon it was -63.8% (active).

Turning to `COc1ccc(-c2nn(-c3cccc(NC(=O)c4cc(C(F)(F)F)cc(C(F)(F)F)c4)c3)cc2-c2ccncc2)cc1Cl`, the growth in the assay with NCI-H23 lung is 81.1%; in the assay on NCI-H226 lung, 78.3%; in the assay on NCI-H322M lung it was 73.1%; in the assay on HOP-62 NSCLC, 88.1%; in the assay with NCI-H460 lung it was 62.3%; in the assay on NCI-H522 lung, 14.8%. Also, the growth was 53.1% with A549/ATCC NSCLC; 81.2% in the assay with 786-0 renal; 90.7% in the assay on COLO 205 colon; 83.7% in the assay on DU-145 prostate; 31.3% with K-562 leukemia; 42.5% in the assay on MALME-3M melanoma. In addition, the growth in the assay on MDA-MB-231 breast is 74%; in the assay with RXF 393 renal, 62.8%; in the assay on SF-268 CNS, 72.6%; in the assay with SF-295 CNS, 53.9%; with SF-539 CNS it was 67.4%; in the assay on UACC-257 melanoma it was 62%. In addition, in the assay on HCT-15 colon, the growth was 73.7%.

Consider `CC1(C)N=C(N)N=C(N)N1c1ccc(CCc2ccccc2)c(Cl)c1`, for which the growth was 21.4% in the assay on NCI-H23 lung; 32.4% with NCI-H226 lung; 28.7% with NCI-H322M lung; 26.3% in the assay on HOP-62 NSCLC; 10.1% in the assay with NCI-H460 lung; 1.84% (active) in the assay with NCI-H522 lung. Also, the growth in the assay on A549/ATCC NSCLC is 10.4%; in the assay with 786-0 renal it was 20.3%; with COLO 205 colon, 16%; in the assay with DU-145 prostate, 27.1%; in the assay with K-562 leukemia it was 11.2%; in the assay on MALME-3M melanoma it was 43.3%. Moreover, the growth in the assay on MDA-MB-231 breast was 39.7%; with RXF 393 renal it was 44%; in the assay with SF-268 CNS it was 21.1%; in the assay on SF-295 CNS it was 17.7%; in the assay on SF-539 CNS, 21.8%; in the assay with UACC-257 melanoma it was 3.1% (active). The growth with M14 melanoma is 20.5%; with HCT-15 colon, 39.7%.

On to `COc1ccc(OC)c(NC(=O)c2sc3nc4c(cc3c2N)C(=O)CCC4)c1`, for which the growth in the assay on NCI-H23 lung is 78.5%; in the assay on NCI-H226 lung it was 88.6%; in the assay on NCI-H322M lung, 75.9%; in the assay with HOP-62 NSCLC, 94%; with NCI-H460 lung, 37.4%; with NCI-H522 lung, 60.6%. Moreover, the growth is 39% with A549/ATCC NSCLC; 95.4% in the assay with 786-0 renal; 34.1% in the assay on COLO 205 colon; 113% in the assay on DU-145 prostate; 61.7% in the assay with K-562 leukemia; 86.4% with MALME-3M melanoma. Besides, the growth was 86.9% in the assay with MDA-MB-231 breast; 85.4% in the assay on RXF 393 renal; 110% in the assay with SF-268 CNS; 80.9% with SF-295 CNS; 97.3% in the assay on SF-539 CNS; 93.5% with UACC-257 melanoma. The values for the growth with M14 melanoma and in the assay on HCT-15 colon were 93.9% and 80.6%, respectively.

For the compound `N#CCCN1C/C(=C/c2ccccc2)C(=O)/C(=C/c2ccccc2)C1`, the growth was 78.9% with NCI-H23 lung; 69.8% in the assay with NCI-H226 lung; 86% in the assay with NCI-H322M lung; 59.5% in the assay with HOP-62 NSCLC; 71% in the assay on NCI-H460 lung; -51.6% (active) with NCI-H522 lung. Moreover, the growth in the assay with A549/ATCC NSCLC was 76.6%; in the assay on 786-0 renal it was 34.1%; with COLO 205 colon, 59.4%; in the assay with DU-145 prostate, 35.2%; with K-562 leukemia, 2.2% (active); in the assay with MALME-3M melanoma it was -28.7% (active). Also, the growth is 13.9% in the assay with MDA-MB-231 breast; 50.3% in the assay with RXF 393 renal; 24.7% in the assay with SF-268 CNS; 26.3% in the assay on SF-295 CNS; 76.1% in the assay with SF-539 CNS; 56.2% in the assay with UACC-257 melanoma. Besides, the growth with HCT-15 colon is -56.4% (active).

On to `COc1cccc(Cn2c(-c3nonc3N)nc3ccccc32)c1`, for which the growth in the assay with NCI-H23 lung is 24.2%; with NCI-H226 lung, 49.2%; with NCI-H322M lung it was 38.8%; in the assay with HOP-62 NSCLC it was 29.9%; with NCI-H460 lung it was 6.52% (active); with NCI-H522 lung it was -18.4% (active). Besides, the growth with A549/ATCC NSCLC is 16.4%; in the assay with 786-0 renal, 36.9%; in the assay on COLO 205 colon, -53.3% (active); in the assay with DU-145 prostate, 4.99% (active); in the assay with K-562 leukemia, 9.47% (active); with MALME-3M melanoma, 68.3%. Also, the growth with MDA-MB-231 breast was 27.7%; in the assay on RXF 393 renal, -40.1% (active); in the assay on SF-268 CNS, 42%; in the assay on SF-295 CNS, -26.9% (active); with SF-539 CNS it was -34.6% (active); in the assay on UACC-257 melanoma it was 49.2%. The growth was 20.4% in the assay on M14 melanoma and 24.1% with HCT-15 colon.
